The text below walks through data of PubChem BioAssay (NCATS).

Experiment [1] in a line: Cell Viability - Jurkat (AID 426;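 active = dose-dependent loss of cell ATP signal giving a full or clear fitted curve, ranked by lower potency value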; note: potency is the fitted concentration of half-maximal effect). To be noted: qHTS. The procedure, abridged:
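Cells of the human T-cell leukemia line Jurkat (E6-1) are seeded at 5000 per well, treated with compound across a concentration range for 40 hours at 37 °C, then lysed with CellTiter-Glo; luminescence reports ATP.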

Experiment [2] in a line: Cell Viability - Hek293 (AID 427;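 active = compounds whose dose-response curve shows a full or clear partial loss of cell viability, called from curve shape rather than a numeric limit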;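 note: potency is the fitted concentration of half-maximal effect; cells exposed to compound for 40 hours at 37 °C before reading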). To be noted: qHTS. In short, it runs like this:
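Luminescent ATP read-out (CellTiter-Glo, 20 min RT) after 40 hr compound exposure at 37 °C in complete medium. Signal normalized to DMSO (basal) and 100 uM tamoxifen (100% inhibition); concentration-response fitted with the standard Hill equation to give AC50.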

Experiment [3] in a line: Cell Viability - HepG2 (AID 433; calls by dose curve;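 note: potency is the fitted concentration of half-maximal effect; potency for ATP loss meaning cytotoxicity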). The settings on record: qHTS. The procedure, abridged: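 In this qHTS format, a 40 h, 37 °C compound incubation of HepG2 cells in complete medium precedes a 20 min CellTiter-Glo step at room temperature. Tamoxifen and doxorubicin serve as positive controls; Hill-equation fits yield AC50.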
The nature of experiment [4]: Cell Viability - MRC5 (AID 434; calls by dose curve;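 note: potency is the fitted concentration of half-maximal effect; potency reflects cytotoxicity seen as loss of intracellular ATP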). The settings on record: MRC5 lung fibroblast viability, qHTS. In short, it runs like this:
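AC50 values come from Hill-equation fits of intracellular ATP loss, measured by CellTiter-Glo luminescence. Normal lung fibroblasts (MRC5) had 40 hr compound treatment at 37 C, normalized between DMSO and 100 uM tamoxifen.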

The nature of experiment [5]: Cell Viability - SK-N-SH (AID 435; calls by dose curve;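 note: potency is the fitted concentration of half-maximal effect; compound exposure lasted 40 h at 37 °C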). The settings on record: SK-N-SH neuroblastoma cell viability qHTS. The procedure, abridged:
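Human neuroblastoma line, 40 h exposure at 37 °C, ATP quantified via luciferase luminescence; DMSO and 100 uM tamoxifen define 0 and 100% inhibition for AC50 fitting.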

Experiment [6] addresses Mitogen-activated protein kinase 10 (Mus musculus) (UniProt Q61831). In words: JNK3 AlphaScreen Assay (AID 530; active = well fitted curve in either direction with a large enough effect, not every such curve was filed as active;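 note: kinase came from lysate of stimulated human HepG2 cells; signal reports phosphorylation of biotinylated GST-cJun 1-79 at Ser73 with 10 µM ATP; % is set by controls: 0 for no effect and ±100 for the full control effect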). The settings on record: JNK3 lysate, c-Jun phosphorylation; series mostly up to 57.1 µM. In short, it runs like this:
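qHTS titrations with 15 min compound pre-incubation before adding ATP (10 uM final). Read-out: AlphaScreen of Ser73-phosphorylated biotin-GST-cJun using HepG2 lysate JNK3 activated by IL-1β and TNFα.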

Experiment [7] is described as follows: Cell Viability - N2a (AID 540).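 Note: plate controls were DMSO alone for no effect and tamoxifen control for full effect; nearly all actives have a fitted effect of over 45% in size.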 The settings on record: N2a mouse neuroblastoma cell viability; at 92.2 µM (top of the series). In short, it runs like this: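 Cytotoxicity was scored as loss of cellular ATP in N2a cells, a mouse neuroblastoma line. Compounds are applied in a qHTS concentration series for 40 hr at 37 °C.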
Experiment [8] can be described thus: Cell Viability - NIH 3T3 (AID 541).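 Note: plate controls were DMSO alone for no effect and tamoxifen positive control for full effect; nearly all actives have a fitted effect of over 25% in size.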 To be noted: NIH 3T3 cell viability, qHTS; activity change, negative = cytotoxicity: at 92.2 µM (top of the series). The procedure, abridged: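 Cells seeded at 1000/well, rested 5 hr at 37 °C, then dosed and incubated 40 hr at 37 °C. CellTiter-Glo added, 20 min room temperature, luminescence read. AC50 by Hill fit.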
Experiment [9] is described as follows: Cell Viability - HUV-EC-C (AID 542). Note: % is set by controls: 0 for no effect and ±100 for the full control effect; nearly all actives have a fitted effect of over 35% in size. The settings on record: HUV-EC-C endothelial cell viability, qHTS; series mostly up to 92.2 µM. The procedure, abridged: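 Cells were seeded at 1000 per well and incubated 5 hr at 37 °C before compound addition. After 40 hr at 37 °C, CellTiter-Glo reagent was added for 20 min and luminescence read. AC50 values came from Hill-equation modelling.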

The nature of experiment [10]: Cell Viability - H-4-II-E (AID 543). Note: nearly all actives have a fitted effect of over 35% in size. Note: potency is the fitted concentration of half-maximal effect. The settings on record: H-4-II-E rat hepatoma viability; series mostly up to 92.2 µM. The procedure, abridged:
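Cells seeded at 1500 per well and rested 5 hr; compounds added; 40 hr incubation at 37 °C; CellTiter-Glo added, 20 min at room temperature; luminescence read. Hill-equation fits gave AC50.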

Experiment [11] is described as follows: Cell Viability - SH-SY5Y (AID 544).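 For viability change, negative = cytotoxic: 0% = DMSO alone and -100% = 100 µM tamoxifen.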 Note: nearly all actives have a fitted effect of over 55% in size. Note: potency is the fitted concentration of half-maximal effect. The settings on record: SH-SY5Y neuroblastoma cell viability; viability change, negative = cytotoxic: at 92.2 µM (top of the series). The procedure, abridged:
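Cells were plated at 1500 per well and allowed 5 hr at 37 °C. Compounds were added across a concentration range and incubated 40 hr at 37 °C. CellTiter-Glo was added for 20 min at room temperature before luminescence reading.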

Experiment [12] in a line: Cell Viability - Renal Proximal Tubule (AID 545).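 Note: 0% = DMSO only and -100% = 100 µM tamoxifen; nearly all actives have a fitted effect of over 40% in size.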 The settings on record: renal proximal tubule cells viability; at 91.7 µM (top of the series) unless noted. The procedure, abridged: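 In this qHTS format, normal rat kidney-derived proximal tubule cells in complete culture medium receive compound titrations, then sit 40 hours at 37 °C before luciferase-based ATP quantitation; potency is reported as AC50 from concentration-response curves.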

A short description of experiment [13]: Cell Viability - Mesenchymal (AID 546).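 Note: cells exposed to compound for 40 hours before reading; 0% = DMSO only and -100% = 100 µM tamoxifen.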 To be noted: mesenchymal cells viability, qHTS; series mostly up to 91.7 µM. The procedure, abridged: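 CellTiter-Glo luminescence (intracellular ATP, 20 min room temperature) after 40 hr compound exposure at 37 °C of 1000 glomerulus-derived human kidney mesenchymal cells/well; AC50 values obtained by fitting qHTS concentration-response data to the Hill equation.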

Experiment [14] in a line: AP1 Signaling Pathway (AID 357; active = well fitted curve in either direction with a large enough effect, not every such curve was filed as active;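 note: ME-180 reporter cells stimulated with EGF at its EC50 level; % is set by controls: 0 for no effect and ±100 for the full control effect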). To be noted: ME-180 AP-1-bla reporter, EGF-induced, beta-lactamase ratio, 5 h; series mostly up to 17.2 µM. In short, it runs like this:
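AP-1-bla ME-180 cells, Opti-MEM + 0.5% dialyzed FBS, plated overnight 37 °C. Cpd titration + EC50 EGF, 5 h 37 °C. CCF4 2.5 h RT; ex 405, em 460/530 ratio → %activity, AC50.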

Experiment [15] can be described thus: Stat Signaling Pathway (AID 446; active = well fitted curve in either direction with a large enough effect, not every such curve was filed as active;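 note: ME-180 cervical cancer cells given 40 pM IL-6 alongside compound; SIE-controlled beta-lactamase reporter measured as 460/530 nm FRET emission ratio; % is set by controls: 0 for no effect and ±100 for the full control effect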). The settings on record: ME-180 (cervical carcinoma) SIE beta-lactamase reporter, IL-6 stimulated, 5 h. In short, it runs like this: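 Compound effects on IL-6-induced STAT reporter activity were measured in ME-180 cells. After overnight culture, cells were co-treated with 40 pM IL-6 for 5 hrs before beta-lactamase substrate loading at room temperature.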

In experiment [16] the target is Glucocorticoid receptor (Homo sapiens) (UniProt P04150). Nature of the experiment: GR-GFP Redistribution (AID 450;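 active = compounds whose dose series gives a full or clear partial fitted curve of increased nuclear translocation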; note: potency is the fitted concentration of half-maximal effect). The settings on record: U2OS GR-GFP nuclear translocation, laser cytometry, 2 h.
Chain of Glucocorticoid receptor (Homo sapiens) (P04150 whole entry, looked up): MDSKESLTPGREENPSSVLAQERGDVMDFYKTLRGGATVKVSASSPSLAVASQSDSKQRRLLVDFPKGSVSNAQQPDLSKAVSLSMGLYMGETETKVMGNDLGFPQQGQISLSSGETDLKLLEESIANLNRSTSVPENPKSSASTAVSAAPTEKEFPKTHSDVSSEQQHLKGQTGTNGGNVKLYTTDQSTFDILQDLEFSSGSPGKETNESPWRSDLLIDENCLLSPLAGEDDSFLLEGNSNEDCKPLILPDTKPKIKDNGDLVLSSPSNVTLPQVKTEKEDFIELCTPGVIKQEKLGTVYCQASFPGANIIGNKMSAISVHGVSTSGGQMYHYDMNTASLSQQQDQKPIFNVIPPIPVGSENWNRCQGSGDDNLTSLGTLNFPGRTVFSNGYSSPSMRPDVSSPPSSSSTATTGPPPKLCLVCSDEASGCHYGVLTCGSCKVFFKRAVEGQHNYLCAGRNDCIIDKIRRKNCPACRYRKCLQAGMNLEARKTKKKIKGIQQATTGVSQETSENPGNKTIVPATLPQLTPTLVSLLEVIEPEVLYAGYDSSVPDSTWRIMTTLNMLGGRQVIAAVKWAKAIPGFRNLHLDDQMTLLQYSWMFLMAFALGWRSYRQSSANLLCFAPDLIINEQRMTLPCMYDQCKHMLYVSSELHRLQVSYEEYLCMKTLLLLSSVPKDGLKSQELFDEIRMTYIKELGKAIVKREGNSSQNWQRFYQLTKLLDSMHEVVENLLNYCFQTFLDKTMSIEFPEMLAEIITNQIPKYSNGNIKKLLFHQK
Experiment [17] shares this target. Nature of the experiment: GR-EFC Redistribution (AID 451; calls by dose curve; note: potency is the fitted concentration of half-maximal effect). The settings on record: CHO-K1 GR-EFC translocation, beta-gal luminescence, 2 h. In short, it runs like this:
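Translocation of GR-ED fusion to nuclear EA restores b-gal, read by luminescence after 1 h room-temperature detection. Engineered CHO-K1 biosensor cells, 1,000/well, exposed 2 h at 37 C to titrations up to 46 uM final.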

Experiment [18] deals with Cytochrome P450 1A2 (Homo sapiens) (UniProt P05177). Nature of the experiment: p450-cyp1a2 (AID 410; calls by dose curve;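 note: -100% = full effect of reference inhibitor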). To be noted: recombinant CYP1A2, luciferin-ME demethylation, luminescence; series mostly up to 57 µM. The procedure, abridged:
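O-Demethylation of luciferin 6' methyl ether by human CYP1A2 is monitored as luciferase luminescence. Substrate sits at Km (100uM); enzyme is 20nM. Values are scaled to 57 uM furafylline as maximal inhibition.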

The nature of experiment [19]: NFAT Signaling Pathway (AID 444; active = well fitted curve in either direction with a large enough effect, not every such curve was filed as active;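 note: carbachol stimulus at about its EC50 of 1 µM final; % is set by controls: 0 for no effect and ±100 for the full control effect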). The settings on record: Jurkat NFAT-bla M1, carbachol, beta-lactamase ratio, 5 h. The procedure, abridged:
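Read-out: CCF4 FRET ratio (460 nm/530 nm) after 1 h RT dye loading, used for %activity and AC50 from titration series. Cells: Jurkat NFAT-β-lactamase/M1 line, treated with compound plus 1 uM carbachol for 5 h, 37 °C.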

Values joined by “and” are separate entries in the source; they are usually repeats but may differ in a detail not shown here. Identical values can stand only once. Unmarked numbers belong to inactive results. Results filed as inconclusive are left out. Active and inactive are the calls of the source. Unless noted, calls come from the whole dose curve; as a rule, active = well fitted curve in the direction sought with a large enough effect; inconclusive = small, poorly fitted or top-dose-only effect, or another doubt; inactive = no such curve, though single readings can be large; an effect the other way counts as inactive or inconclusive. Some results are limits rather than exact numbers.

Chain of Cytochrome P450 1A2 (Homo sapiens) (P05177 whole entry, looked up): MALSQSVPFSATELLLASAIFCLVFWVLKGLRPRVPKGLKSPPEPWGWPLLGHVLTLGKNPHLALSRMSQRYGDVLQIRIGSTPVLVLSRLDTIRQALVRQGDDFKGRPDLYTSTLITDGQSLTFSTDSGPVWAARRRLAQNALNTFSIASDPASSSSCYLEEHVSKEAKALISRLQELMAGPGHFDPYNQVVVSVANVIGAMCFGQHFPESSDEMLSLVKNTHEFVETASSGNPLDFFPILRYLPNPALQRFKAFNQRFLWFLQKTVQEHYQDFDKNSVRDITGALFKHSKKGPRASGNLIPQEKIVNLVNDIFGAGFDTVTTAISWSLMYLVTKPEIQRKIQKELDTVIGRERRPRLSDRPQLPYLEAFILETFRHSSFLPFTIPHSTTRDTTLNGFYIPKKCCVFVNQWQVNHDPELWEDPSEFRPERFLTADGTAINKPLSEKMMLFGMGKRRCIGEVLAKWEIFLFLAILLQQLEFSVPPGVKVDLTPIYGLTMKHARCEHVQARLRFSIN

Consider `c1ccc2c(c1)Nc1ccccc1S2`, for which the Potency in [1], in experiment [2], in [3], in experiment [4] and in experiment [5] was above 92 µM throughout. Also, the compound was called inactive in experiment [6], in experiment [9] and in experiment [13]. The activity change, negative = cytotoxicity is -21.6% in experiment [7], -26.2% in experiment [8] and -25% in experiment [12]. Besides, in [10], the Potency entry was “inactive”. The viability change, negative = cytotoxic in experiment [11] was -26%.

As for `Fc1ccc(C(OCCN2CCN(CCCc3ccccc3)CC2)c2ccc(F)cc2)cc1`, the outcome in [14] and in experiment [6] was inactive. For the same compound, the activity, negative = inhibition is -6.45% in experiment [15] (at 17.2 µM (top of the series)) and -18.6% in experiment [15] (at 38 µM (top of the series)). Further, the Potency in [16] is > 46 µM and > 20.6 µM; in experiment [17] it was > 46 µM and > 20.6 µM.

`CN(C)[C@@H]1C(=O)C(C(N)=O)=C(O)[C@@]2(O)C(=O)C3=C(O)c4c(O)cccc4[C@@](C)(O)[C@H]3C[C@@H]12`: in [14], the result was inactive. The activity, negative = inhibition in experiment [15] (at 17.2 µM (top of the series)) is -6.17%. Further, the Potency in experiment [16] is above 20.6 µM.

In the case of `NCC(O)c1ccc(O)cc1` (stereo not drawn), the Potency in [1], in experiment [2], in [3], in [4] and in [5] was above 92 µM in each case. Further, the compound was classed as inactive in [6], in [9] and in [13]. In addition, the activity change, negative = cytotoxicity in [7] was -14.9%; in [8] it was -28.6%; in experiment [12], -6.15%. For the same compound, in [10], the Potency result is “inactive”. The viability change, negative = cytotoxic in experiment [11] was -12.1%.

For `c1ccc2c(c1)OCC(C1=NCCN1)O2` (stereo not drawn), the result in [14] was inactive. Also, the activity, negative = inhibition in experiment [15] (at 17.2 µM (top of the series)) was -5.78%. Also, the Potency in experiment [16] was above 20.6 µM.

Take `C[C@]12C/C(=C/O)C(=O)C[C@@H]1CC[C@@H]1[C@@H]2CC[C@@]2(C)[C@H]1CC[C@]2(C)O`: the Potency in experiment [1] was 54.9 µM (active); in experiment [3] it was above 92 µM; in experiment [4] it was above 92 µM. Further, the compound was classed as inactive in experiment [6] and in experiment [13]. Besides, the activity change, negative = cytotoxicity in experiment [8] was -114% (active); in experiment [12], -89.1% (active). For the same compound, the viability change, negative = cytotoxic in experiment [11] is -95.9% (active).

On to `COC1(CS(=O)c2ccccc2)CCN(CCc2c[nH]c3ccc(F)cc23)CC1` (stereo not drawn), for which the Potency result in experiment [18] was “inactive”. The Potency in [16] and in [17] was above 46 µM each time. In addition, the outcome in experiment [6] was inactive.

For `CCC(COC(=O)c1cc(OC)c(OC)c(OC)c1)(c1ccccc1)N(C)C` (stereo not drawn), in [15] (at 17.2 µM (top of the series)), the activity, negative = inhibition is -7.98%.

As to `C=C1CC[C@@]2(O)[C@H]3Cc4ccc(O)c5c4[C@@]2(CCN3CC2CC2)[C@H]1O5`, the outcome in experiment [14] was inactive. Also, the activity change, negative = inhibition in experiment [19] (at 17.2 µM (top of the series)) is -9.27%. Also, the activity, negative = inhibition in experiment [15] (at 17.2 µM (top of the series)) is 2.91%. The Potency in [16] is above 20.6 µM.

In the case of `CCN(CC)C(=O)N[C@@H]1C=C2c3cccc4[nH]cc(c34)C[C@@H]2N(C)C1`, the result in experiment [14] and in [6] was inactive. Moreover, the activity change, negative = inhibition in [19] (at 38 µM (top of the series)) was -9.69% and -17.6%. In experiment [15] (at 38 µM (top of the series)), the activity, negative = inhibition was 4.62%. Further, the Potency in experiment [16] and in experiment [17] was above 46 µM throughout.

In the case of `N[C@@H](Cc1ccc(N(CCCl)CCCl)cc1)C(=O)O`, the values for the Potency in [1], in [10] and in experiment [11] were 18.3 µM (active), 50.1 µM (active) and 0.251 µM (active), respectively. Further, in experiment [6], the outcome was inactive. For the same compound, the activity change, negative = cytotoxicity in experiment [7] is -94.8% (active); in experiment [8] it was -113% (active); in experiment [12], -104% (active).

Take `Oc1ccc(Cl)cc1Cc1ccccc1`: the Potency in experiment [1], in experiment [2], in [3] and in experiment [5] was above 92 µM each time. For the same compound, the outcome in [6], in experiment [9] and in experiment [13] was inactive. Also, the results for the activity change, negative = cytotoxicity in experiment [8] and in experiment [12] were -0.588% and -8.93%, respectively. In addition, the Potency result in experiment [10] was “inactive”.
